Results on 13 sequences are retold here after PMC11006913.

Assay in all cases: PBM; 200 nM protein, PBS
Settings in all cases: dsDNA, one strand shown

In experiment [1] the target is HOXA4 (Homo sapiens, UniProt Q00056 201-287, W262R).
The target in experiment [2] is HOXA4 (Homo sapiens, UniProt Q00056 201-287, R217L).
In experiment [3] the target is ALX3 (Homo sapiens, UniProt O95076 139-225, N203Q).
Experiment [4] has as its target HOXA4 (Homo sapiens, UniProt Q00056 201-287).
Experiment [5] addresses ALX3 (Homo sapiens, UniProt O95076 139-225).
Experiment [6] deals with ALX3 (Homo sapiens, UniProt O95076 139-225, L168Q).
Experiment [7] deals with ALX3 (Homo sapiens, UniProt O95076 139-225, L168V).
The target of experiment [8] is HOXA4 (Homo sapiens, UniProt Q00056 201-287, W262F).
The target of experiment [9] is ALX3 (Homo sapiens, UniProt O95076 139-225, N203S).
In experiment [10] the target is HOXB6 (Homo sapiens, UniProt P17509 132-218, K202E).
The target in experiment [11] is HOXB6 (Homo sapiens, UniProt P17509 132-218).
The target of experiment [12] is MSX2 (Homo sapiens, UniProt P35548 130-214, R199I).
Experiment [13] deals with MSX2 (Homo sapiens, UniProt P35548 130-214).
For experiment [14], the target named is MSX2 (Homo sapiens, UniProt P35548 130-214, F161Y).
MSX2 (Homo sapiens, UniProt P35548 130-214, F161Y), sequence (P35548 130-214 F161Y): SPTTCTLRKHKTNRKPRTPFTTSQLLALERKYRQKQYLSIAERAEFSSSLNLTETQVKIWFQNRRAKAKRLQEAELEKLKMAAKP

HOXA4 (Homo sapiens, UniProt Q00056 201-287, R217L), sequence (Q00056 201-287 R217L): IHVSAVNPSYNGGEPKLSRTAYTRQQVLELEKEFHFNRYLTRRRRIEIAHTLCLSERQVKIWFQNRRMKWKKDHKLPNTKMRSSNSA
HOXA4 (Homo sapiens, UniProt Q00056 201-287, W262F), sequence (Q00056 201-287 W262F): as the sequence (Q00056 201-287 R217L) above, with L17R, W62F counted along it
ALX3 (Homo sapiens, UniProt O95076 139-225), sequence (O95076 139-225): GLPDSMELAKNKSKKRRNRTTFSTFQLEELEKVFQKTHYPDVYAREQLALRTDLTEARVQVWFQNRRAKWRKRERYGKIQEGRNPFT
ALX3 (Homo sapiens, UniProt O95076 139-225, L168Q), sequence (O95076 139-225 L168Q): as the sequence (O95076 139-225) above, with L30Q counted along it
ALX3 (Homo sapiens, UniProt O95076 139-225, L168V), sequence (O95076 139-225 L168V): as the sequence (O95076 139-225) above, with L30V counted along it
HOXA4 (Homo sapiens, UniProt Q00056 201-287), sequence (Q00056 201-287): as the sequence (Q00056 201-287 R217L) above, with L17R counted along it
ALX3 (Homo sapiens, UniProt O95076 139-225, N203Q), sequence (O95076 139-225 N203Q): as the sequence (O95076 139-225) above, with N65Q counted along it
ALX3 (Homo sapiens, UniProt O95076 139-225, N203S), sequence (O95076 139-225 N203S): as the sequence (O95076 139-225) above, with N65S counted along it
HOXA4 (Homo sapiens, UniProt Q00056 201-287, W262R), sequence (Q00056 201-287 W262R): as the sequence (Q00056 201-287 R217L) above, with L17R, W62R counted along it
MSX2 (Homo sapiens, UniProt P35548 130-214, R199I), sequence (P35548 130-214 R199I): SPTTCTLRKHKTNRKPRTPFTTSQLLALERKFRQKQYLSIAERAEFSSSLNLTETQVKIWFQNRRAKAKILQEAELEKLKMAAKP
HOXB6 (Homo sapiens, UniProt P17509 132-218, K202E), sequence (P17509 132-218 K202E): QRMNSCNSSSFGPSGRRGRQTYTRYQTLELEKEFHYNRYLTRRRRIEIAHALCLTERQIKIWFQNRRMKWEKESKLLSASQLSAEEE
HOXB6 (Homo sapiens, UniProt P17509 132-218), sequence (P17509 132-218): as the sequence (P17509 132-218 K202E) above, with E71K counted along it
MSX2 (Homo sapiens, UniProt P35548 130-214), sequence (P35548 130-214): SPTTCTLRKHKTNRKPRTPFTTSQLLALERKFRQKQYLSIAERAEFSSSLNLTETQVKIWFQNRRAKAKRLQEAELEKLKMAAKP

As to CCCCCGGC, the binding signal with HOXA4 [1] was 9.54 upbm affinity estimate (log intensity, higher = more binding, comparable within an allelic series); in the experiment with HOXA4 [2], 9.54 upbm affinity estimate (log intensity, higher = more binding, comparable within an allelic series); with ALX3 [3], 7.57 upbm affinity estimate (log intensity, higher = more binding, comparable within an allelic series); with HOXA4 [4] it was 9.88 upbm affinity estimate (log intensity, higher = more binding, comparable within an allelic series); in the experiment with ALX3 [5] it was 7.92 upbm affinity estimate (log intensity, higher = more binding, comparable within an allelic series); with ALX3 [6], 7.56 upbm affinity estimate (log intensity, higher = more binding, comparable within an allelic series). In addition, the binding signal is 7.46 upbm affinity estimate (log intensity, higher = more binding, comparable within an allelic series) in the experiment with ALX3 [7]; 9.51 upbm affinity estimate (log intensity, higher = more binding, comparable within an allelic series) with HOXA4 [8]; 7.52 upbm affinity estimate (log intensity, higher = more binding, comparable within an allelic series) with ALX3 [9].
Regarding AGTCCCCG, the binding signal was 9.96 upbm affinity estimate (log intensity, higher = more binding, comparable within an allelic series) with HOXA4 [1]; 9.67 upbm affinity estimate (log intensity, higher = more binding, comparable within an allelic series) with HOXA4 [2]; 9.89 upbm affinity estimate (log intensity, higher = more binding, comparable within an allelic series) with HOXA4 [4]; 9.99 upbm affinity estimate (log intensity, higher = more binding, comparable within an allelic series) in the experiment with HOXA4 [8].
For the sequence ATCATAAG, the binding signal with HOXA4 [1] was 10.4 upbm affinity estimate (log intensity, higher = more binding, comparable within an allelic series); with HOXB6 [10] it was 9.66 upbm affinity estimate (log intensity, higher = more binding, comparable within an allelic series); with HOXA4 [4], 11.8 upbm affinity estimate (log intensity, higher = more binding, comparable within an allelic series); with HOXB6 [11], 10.3 upbm affinity estimate (log intensity, higher = more binding, comparable within an allelic series).
With GGCCCGGA, the binding signal in the experiment with HOXA4 [1] is 9.72 upbm affinity estimate (log intensity, higher = more binding, comparable within an allelic series); in the experiment with HOXA4 [2] it was 9.68 upbm affinity estimate (log intensity, higher = more binding, comparable within an allelic series); with MSX2 [12], 9.48 upbm affinity estimate (log intensity, higher = more binding, comparable within an allelic series); with ALX3 [3], 7.72 upbm affinity estimate (log intensity, higher = more binding, comparable within an allelic series); with HOXA4 [4] it was 9.79 upbm affinity estimate (log intensity, higher = more binding, comparable within an allelic series); with MSX2 [13], 9.31 upbm affinity estimate (log intensity, higher = more binding, comparable within an allelic series). In addition, the binding signal is 7.7 upbm affinity estimate (log intensity, higher = more binding, comparable within an allelic series) with ALX3 [5]; 7.72 upbm affinity estimate (log intensity, higher = more binding, comparable within an allelic series) with ALX3 [6]; 7.71 upbm affinity estimate (log intensity, higher = more binding, comparable within an allelic series) with ALX3 [7]; 9.46 upbm affinity estimate (log intensity, higher = more binding, comparable within an allelic series) in the experiment with MSX2 [14]; 9.78 upbm affinity estimate (log intensity, higher = more binding, comparable within an allelic series) in the experiment with HOXA4 [8]; 7.75 upbm affinity estimate (log intensity, higher = more binding, comparable within an allelic series) with ALX3 [9].
Regarding CCTGCTCC, the binding signal was 9.98 upbm affinity estimate (log intensity, higher = more binding, comparable within an allelic series) with HOXA4 [1]; 9.88 upbm affinity estimate (log intensity, higher = more binding, comparable within an allelic series) with HOXA4 [2]; 9.83 upbm affinity estimate (log intensity, higher = more binding, comparable within an allelic series) in the experiment with HOXA4 [4]; 9.97 upbm affinity estimate (log intensity, higher = more binding, comparable within an allelic series) with HOXA4 [8].
With CGAGGGCG, the binding signal in the experiment with HOXA4 [1] is 9.7 upbm affinity estimate (log intensity, higher = more binding, comparable within an allelic series); with HOXA4 [2], 9.75 upbm affinity estimate (log intensity, higher = more binding, comparable within an allelic series); with ALX3 [3], 7.74 upbm affinity estimate (log intensity, higher = more binding, comparable within an allelic series); with HOXA4 [4] it was 9.8 upbm affinity estimate (log intensity, higher = more binding, comparable within an allelic series); in the experiment with ALX3 [5], 7.69 upbm affinity estimate (log intensity, higher = more binding, comparable within an allelic series); in the experiment with ALX3 [6], 7.78 upbm affinity estimate (log intensity, higher = more binding, comparable within an allelic series). For the same sequence, the binding signal in the experiment with ALX3 [7] is 7.76 upbm affinity estimate (log intensity, higher = more binding, comparable within an allelic series); with HOXA4 [8], 9.89 upbm affinity estimate (log intensity, higher = more binding, comparable within an allelic series); in the experiment with ALX3 [9] it was 7.73 upbm affinity estimate (log intensity, higher = more binding, comparable within an allelic series).
Regarding GACCCCCC, the binding signal in the experiment with HOXA4 [1] was 9.49 upbm affinity estimate (log intensity, higher = more binding, comparable within an allelic series); with HOXA4 [2], 9.56 upbm affinity estimate (log intensity, higher = more binding, comparable within an allelic series); in the experiment with HOXA4 [4], 9.7 upbm affinity estimate (log intensity, higher = more binding, comparable within an allelic series); in the experiment with HOXA4 [8], 9.59 upbm affinity estimate (log intensity, higher = more binding, comparable within an allelic series).
With CCTCGTCC, the binding signal with HOXA4 [1] is 9.94 upbm affinity estimate (log intensity, higher = more binding, comparable within an allelic series); in the experiment with HOXA4 [2] it was 9.95 upbm affinity estimate (log intensity, higher = more binding, comparable within an allelic series); with HOXA4 [4], 9.86 upbm affinity estimate (log intensity, higher = more binding, comparable within an allelic series); with HOXA4 [8], 9.98 upbm affinity estimate (log intensity, higher = more binding, comparable within an allelic series).
As for CCCCGACC, the binding signal was 9.87 upbm affinity estimate (log intensity, higher = more binding, comparable within an allelic series) with HOXA4 [1]; 9.84 upbm affinity estimate (log intensity, higher = more binding, comparable within an allelic series) with HOXA4 [2]; 9.87 upbm affinity estimate (log intensity, higher = more binding, comparable within an allelic series) in the experiment with HOXA4 [4]; 9.99 upbm affinity estimate (log intensity, higher = more binding, comparable within an allelic series) with HOXA4 [8].
AGGAGTCC: the binding signal with HOXA4 [1] was 9.98 upbm affinity estimate (log intensity, higher = more binding, comparable within an allelic series); with HOXA4 [2], 9.79 upbm affinity estimate (log intensity, higher = more binding, comparable within an allelic series); in the experiment with HOXA4 [4], 9.77 upbm affinity estimate (log intensity, higher = more binding, comparable within an allelic series); with HOXA4 [8] it was 9.94 upbm affinity estimate (log intensity, higher = more binding, comparable within an allelic series).
Regarding GGACTCCC, the binding signal with HOXA4 [1] is 9.88 upbm affinity estimate (log intensity, higher = more binding, comparable within an allelic series); with HOXA4 [2], 9.72 upbm affinity estimate (log intensity, higher = more binding, comparable within an allelic series); in the experiment with HOXA4 [4], 9.84 upbm affinity estimate (log intensity, higher = more binding, comparable within an allelic series); in the experiment with HOXA4 [8] it was 9.79 upbm affinity estimate (log intensity, higher = more binding, comparable within an allelic series).
Consider AGTCCTTC, for which the binding signal with HOXA4 [1] is 9.96 upbm affinity estimate (log intensity, higher = more binding, comparable within an allelic series); with HOXA4 [2] it was 9.81 upbm affinity estimate (log intensity, higher = more binding, comparable within an allelic series); with HOXA4 [4], 9.61 upbm affinity estimate (log intensity, higher = more binding, comparable within an allelic series); with HOXA4 [8], 9.89 upbm affinity estimate (log intensity, higher = more binding, comparable within an allelic series).
Consider GTCTATAA, for which the binding signal with HOXA4 [1] was 10.4 upbm affinity estimate (log intensity, higher = more binding, comparable within an allelic series); in the experiment with HOXA4 [4] it was 11.4 upbm affinity estimate (log intensity, higher = more binding, comparable within an allelic series).
